A short description of assay [1]: NCI Yeast Anticancer Drug Screen. Data for the rad50 strain (AID 155).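 Further: 0% = growth of vehicle-only cultures of the same strain.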 To be noted: S. cerevisiae rad50 strain growth inhibition, stronger effect = higher value. An outline of the steps:
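Relative growth inhibition (compound vs vehicle) was measured in yeast with a defined repair-gene alteration.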

Assay [2] can be described thus: NCI Yeast Anticancer Drug Screen. Data for the mec2-1 strain (AID 157). To be noted: S. cerevisiae mec2-1 strain, stronger effect = higher value. Put shortly: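 mec2-1 yeast strain, carrying an alteration in DNA damage repair or cell cycle control, was exposed to compounds; growth inhibition was measured relative to vehicle-treated controls.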
Assay [3] can be described thus: NCI Yeast Anticancer Drug Screen. Data for the sgs1 mgt1 strain (AID 161).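 Further: 0% = growth of cultures given vehicle only.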 As to conditions: S. cerevisiae sgs1 mgt1 strain, stronger effect = higher value. Put shortly: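 Growth of a repair-deficient yeast mutant was monitored after compound treatment and expressed as inhibition relative to vehicle-treated cultures.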
Assay [4] can be described thus: NCI Yeast Anticancer Drug Screen. Data for the cln2 rad14 strain (AID 165).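 Further: 0% = growth equal to vehicle treated cultures.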 As to conditions: S. cerevisiae cln2 rad14 strain, stronger effect = higher value. Put shortly:
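Yeast carrying cln2 and rad14 alterations (cell cycle control and DNA damage repair) were exposed to compounds. Growth inhibition was measured against vehicle-treated controls.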

The nature of assay [5]: NCI Yeast Anticancer Drug Screen. Data for the bub3 strain (AID 167). To be noted: S. cerevisiae bub3 mutant strain, stronger effect = higher value. An outline of the steps:
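Screening used yeast with an engineered genetic alteration affecting cell cycle control. Compound-exposed cultures were compared with vehicle cultures, and reduced growth was taken as inhibition.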

Assay [6] is described as follows: NCI Yeast Anticancer Drug Screen. Data for the mlh1 rad18 strain (AID 175). As to conditions: S. cerevisiae mlh1 rad18 strain growth inhibition, stronger effect = higher value. An outline of the steps: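 Growth inhibition of the yeast strain was measured after compound exposure and expressed relative to vehicle-treated controls. The strain carries defined defects in DNA damage repair.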

[7] abbreviates: at 5.0 µM (retest, dose inferred, filed as 0.5).
The mark [8] stands for this setting: at 50.0 µM (retest, dose inferred, filed as 5.0).

Each structure is given as a SMILES string. About 79,000 compounds went through this panel and 15% of them were active in at least one assay; those are over-represented in the sample as a whole. A number with no mark means an inactive call. Active and inactive are the calls of the source. No stated cut-off is given here; in the data, active means growth inhibition above about 70%; inactive means the rest.

Consider `COc1c(NC(=O)CC(C)=O)[c]([Hg][O]C(C)=O)c(OC)c(Cl)[c]1[Hg][O]C(C)=O`, for which the growth inhibition in assay [1] (setting [7]) was 29%; in assay [1] (setting [8]), 95% (active); in assay [1] (at 50.0 µM) it was 91.8% (active); in assay [2] (setting [7]) it was 32%; in assay [2] (setting [8]), 96% (active); in assay [2] (at 50.0 µM), 93.8% (active). Further, the growth inhibition was 81% (active) in assay [3] (setting [7]); 97% (active) in assay [3] (setting [8]); 93.5% (active) in assay [3] (at 50.0 µM); 29% in assay [4] (setting [7]); 96% (active) in assay [4] (setting [8]); 88.8% (active) in assay [4] (at 50.0 µM). Besides, the growth inhibition was 62% in assay [5] (setting [7]); 97% (active) in assay [5] (setting [8]); 93.3% (active) in assay [5] (at 50.0 µM); 38% in assay [6] (setting [7]); 95% (active) in assay [6] (setting [8]); 87.8% (active) in assay [6] (at 50.0 µM).

`COc1ccc(C2N(Cc3ccc(N(CCCl)CCCl)cc3C)CCCN2Cc2ccc(N(CCCl)CCCl)cc2C)cc1`: the growth inhibition in assay [1] (setting [7]) is 10%; in assay [1] (setting [8]), 98% (active); in assay [1] (at 50.0 µM), 97.1% (active); in assay [2] (setting [7]), -32%; in assay [2] (setting [8]) it was 96% (active); in assay [2] (at 50.0 µM), 99% (active). Further, the growth inhibition was 3% in assay [3] (setting [7]); 99% (active) in assay [3] (setting [8]); 99% (active) in assay [3] (at 50.0 µM); 2% in assay [4] (setting [7]); 94% (active) in assay [4] (setting [8]); 75% (active) in assay [4] (at 50.0 µM). The growth inhibition in assay [5] (setting [7]) was 26%; in assay [5] (setting [8]), 96% (active); in assay [5] (at 50.0 µM) it was 98.3% (active); in assay [6] (setting [7]), 18%; in assay [6] (setting [8]) it was 97% (active); in assay [6] (at 50.0 µM) it was 98.5% (active).

Regarding `CC(=O)OCC12CCC(C)=CC1OC1C3(O)N=C(C)OC3C2(C)C12CO2` (configuration not stated), the growth inhibition in assay [1] (setting [7]) is 35%; in assay [1] (setting [8]), 78% (active); in assay [1] (at 50.0 µM), 32.2%; in assay [2] (setting [7]) it was 28%; in assay [2] (setting [8]), 55%; in assay [2] (at 50.0 µM), 69%. Besides, the growth inhibition was 46% in assay [3] (setting [7]); 76% (active) in assay [3] (setting [8]); 41% in assay [3] (at 50.0 µM); 38% in assay [4] (setting [7]); 64% in assay [4] (setting [8]); 56.3% in assay [4] (at 50.0 µM). Further, the growth inhibition in assay [5] (setting [7]) was 18%; in assay [5] (setting [8]), 69%; in assay [5] (at 50.0 µM), 41.9%; in assay [6] (setting [7]), 46%; in assay [6] (setting [8]), 75% (active); in assay [6] (at 50.0 µM) it was 18.4%.

In the case of `CC(=O)O.CC(=O)[O-].CC(=O)[O-].[Co+3].[NH-]CC[NH-].[NH-]CC[NH-]`, the growth inhibition in assay [1] (setting [7]) was -5%; in assay [1] (setting [8]), 94% (active); in assay [1] (at 50.0 µM) it was 23.3%; in assay [2] (setting [7]), -5%; in assay [2] (setting [8]), 98% (active); in assay [2] (at 50.0 µM), 10.3%. The growth inhibition in assay [3] (setting [7]) was 2%; in assay [3] (setting [8]), 97% (active); in assay [3] (at 50.0 µM) it was -3.35%; in assay [4] (setting [7]) it was -4%; in assay [4] (setting [8]), 96% (active); in assay [4] (at 50.0 µM) it was 31.6%. Besides, the growth inhibition in assay [5] (setting [7]) was 38%; in assay [5] (setting [8]), 98% (active); in assay [5] (at 50.0 µM), -1.65%; in assay [6] (setting [7]) it was -7%; in assay [6] (setting [8]) it was 97% (active); in assay [6] (at 50.0 µM), 4.05%.

For `O=[n+]1c2ccccc2n([O-])c2ccccc21.[Cl][Ni][Cl]`, the growth inhibition in assay [1] (setting [7]) was 96% (active); in assay [1] (setting [8]) it was 99% (active); in assay [1] (at 50.0 µM) it was 90.8% (active); in assay [2] (setting [7]), 75% (active); in assay [2] (setting [8]), 100% (active); in assay [2] (at 50.0 µM), 92.7% (active). Moreover, the growth inhibition in assay [3] (setting [7]) is 89% (active); in assay [3] (setting [8]), 99% (active); in assay [3] (at 50.0 µM) it was 92.3% (active); in assay [4] (setting [7]), 33%; in assay [4] (setting [8]) it was 98% (active); in assay [4] (at 50.0 µM), 90.6% (active). In addition, the growth inhibition in assay [5] (setting [7]) was 68%; in assay [5] (setting [8]), 100% (active); in assay [5] (at 50.0 µM), 89% (active); in assay [6] (setting [7]) it was 92% (active); in assay [6] (setting [8]), 96% (active); in assay [6] (at 50.0 µM) it was 91.9% (active).

On to `CSc1ncc(COP(=S)(OCc2cnc(SC)nc2N)OCc2cnc(SC)nc2N)c(N)n1`, for which the growth inhibition is -1% in assay [1] (setting [7]); -2% in assay [1] (setting [8]); -39.3% in assay [1] (at 50.0 µM); 15% in assay [2] (setting [7]); -6% in assay [2] (setting [8]); -5.35% in assay [2] (at 50.0 µM). For the same molecule, the growth inhibition is 1% in assay [3] (setting [7]); 3% in assay [3] (setting [8]); -15.9% in assay [3] (at 50.0 µM); 8% in assay [4] (setting [7]); -3% in assay [4] (setting [8]); 23.9% in assay [4] (at 50.0 µM). Further, the growth inhibition is -1% in assay [5] (setting [7]); -3% in assay [5] (setting [8]); -2.3% in assay [5] (at 50.0 µM); -1% in assay [6] (setting [7]); 9% in assay [6] (setting [8]); 23% in assay [6] (at 50.0 µM).

`CCCCCCC1CC2(Cl)C(Cl)=C(Cl)C1(Cl)C2(Cl)Cl` (configuration not stated): the growth inhibition is 32% in assay [1] (setting [7]); 99% (active) in assay [1] (setting [8]); 99.7% (active) in assay [1] (at 50.0 µM); 34% in assay [2] (setting [7]); 100% (active) in assay [2] (setting [8]); 99.8% (active) in assay [2] (at 50.0 µM). For the same molecule, the growth inhibition in assay [3] (setting [7]) is 53%; in assay [3] (setting [8]), 99% (active); in assay [3] (at 50.0 µM) it was 99.8% (active); in assay [4] (setting [7]), 19%; in assay [4] (setting [8]) it was 99% (active); in assay [4] (at 50.0 µM), 99.6% (active). Also, the growth inhibition in assay [5] (setting [7]) is 20%; in assay [5] (setting [8]), 99% (active); in assay [5] (at 50.0 µM), 99.7% (active); in assay [6] (setting [7]), 54%; in assay [6] (setting [8]), 99% (active); in assay [6] (at 50.0 µM) it was 99.5% (active).

For `CCCCCCCCCCCCCCCc1cccc(O)c1O`, the growth inhibition is -2% in assay [1] (setting [7]); -7% in assay [1] (setting [8]); 51.2% in assay [1] (at 50.0 µM); -2% in assay [2] (setting [7]); 3% in assay [2] (setting [8]); 92.1% (active) in assay [2] (at 50.0 µM). Moreover, the growth inhibition in assay [3] (setting [7]) was -1%; in assay [3] (setting [8]), 27%; in assay [3] (at 50.0 µM) it was 51.5%; in assay [4] (setting [7]) it was -4%; in assay [4] (setting [8]), -8%; in assay [4] (at 50.0 µM), -5.3%. In addition, the growth inhibition was 1% in assay [5] (setting [7]); -4% in assay [5] (setting [8]); 48.4% in assay [5] (at 50.0 µM); -6% in assay [6] (setting [7]); 7% in assay [6] (setting [8]); 82.7% (active) in assay [6] (at 50.0 µM).

Turning to `CSc1nncc(=O)[nH]1.[Hg]`, the growth inhibition in assay [1] (setting [7]) is 99% (active); in assay [1] (setting [8]), 99% (active); in assay [1] (at 50.0 µM) it was 99.2% (active); in assay [2] (setting [7]) it was 99% (active); in assay [2] (setting [8]), 99% (active); in assay [2] (at 50.0 µM), 99.5% (active). The growth inhibition was 100% (active) in assay [3] (setting [7]); 99% (active) in assay [3] (setting [8]); 99.5% (active) in assay [3] (at 50.0 µM); 99% (active) in assay [4] (setting [7]); 99% (active) in assay [4] (setting [8]); 99.2% (active) in assay [4] (at 50.0 µM). In addition, the growth inhibition in assay [5] (setting [7]) was 99% (active); in assay [5] (setting [8]), 99% (active); in assay [5] (at 50.0 µM), 99.2% (active); in assay [6] (setting [7]), 99% (active); in assay [6] (setting [8]) it was 99% (active); in assay [6] (at 50.0 µM), 99.2% (active).

For the origin of these results see PubChem BioAssay (NCI).
